Test results as given in ChEMBL document CHEMBL1961873, “Compounds: GSK PKIS; Assays: Nanosyn kinase panel” (2012).
Where “and” joins values, the source holds several entries; their conditions need not be identical. Equal entries are not always repeated.

Tests used:
[1] = molecular target: Tyrosine-protein kinase receptor UFO (Homo sapiens) (UniProt P30530); details: at 1 µM
[2] = molecular target: Tyrosine-protein kinase Blk (Homo sapiens) (UniProt P51451); details: at 0.1 µM
[3] = molecular target: Tyrosine-protein kinase Blk (Homo sapiens) (UniProt P51451); details: at 1 µM
[4] = molecular target: T1, Cytoplasmic tyrosine-protein kinase BMX (Homo sapiens) (UniProt P51813); details: at 0.1 µM
T1 sequence (whole entry): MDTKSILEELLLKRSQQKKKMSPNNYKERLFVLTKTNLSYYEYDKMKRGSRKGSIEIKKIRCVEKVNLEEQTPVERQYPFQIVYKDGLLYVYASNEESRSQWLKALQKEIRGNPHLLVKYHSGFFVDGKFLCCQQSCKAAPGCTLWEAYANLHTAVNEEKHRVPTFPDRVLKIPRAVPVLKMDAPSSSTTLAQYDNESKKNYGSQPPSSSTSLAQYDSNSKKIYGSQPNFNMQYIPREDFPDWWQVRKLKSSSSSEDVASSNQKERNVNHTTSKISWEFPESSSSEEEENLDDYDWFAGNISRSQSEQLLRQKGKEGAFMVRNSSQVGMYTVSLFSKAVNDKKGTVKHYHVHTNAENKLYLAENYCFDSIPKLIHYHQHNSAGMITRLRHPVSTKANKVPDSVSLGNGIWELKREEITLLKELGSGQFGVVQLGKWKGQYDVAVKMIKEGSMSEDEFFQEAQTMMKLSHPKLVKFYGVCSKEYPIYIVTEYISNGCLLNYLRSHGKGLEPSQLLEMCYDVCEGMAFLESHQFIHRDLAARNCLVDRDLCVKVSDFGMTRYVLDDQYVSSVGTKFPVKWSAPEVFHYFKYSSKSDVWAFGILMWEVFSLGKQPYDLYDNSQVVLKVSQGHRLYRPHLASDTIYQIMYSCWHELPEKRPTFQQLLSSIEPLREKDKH

[5] = molecular target: T1, Cytoplasmic tyrosine-protein kinase BMX (Homo sapiens); details: at 1 µM
[6] = molecular target: Protein-tyrosine kinase 6 (Homo sapiens) (UniProt Q13882); details: at 0.1 µM
[7] = molecular target: Protein-tyrosine kinase 6 (Homo sapiens) (UniProt Q13882); details: at 1 µM
[8] = molecular target: Tyrosine-protein kinase BTK (Homo sapiens) (UniProt Q06187); details: at 0.1 µM
[9] = molecular target: Tyrosine-protein kinase BTK (Homo sapiens) (UniProt Q06187); details: at 1 µM
[10] = molecular target: Tyrosine-protein kinase CSK (Homo sapiens) (UniProt P41240); details: at 0.1 µM;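 further: value given is the averaged percent inhibition of CSK kinase activity, from the GSK PKIS kinase inhibitor set screening panel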
Chain of Tyrosine-protein kinase CSK (Homo sapiens) (P41240 2-450 limits assumed): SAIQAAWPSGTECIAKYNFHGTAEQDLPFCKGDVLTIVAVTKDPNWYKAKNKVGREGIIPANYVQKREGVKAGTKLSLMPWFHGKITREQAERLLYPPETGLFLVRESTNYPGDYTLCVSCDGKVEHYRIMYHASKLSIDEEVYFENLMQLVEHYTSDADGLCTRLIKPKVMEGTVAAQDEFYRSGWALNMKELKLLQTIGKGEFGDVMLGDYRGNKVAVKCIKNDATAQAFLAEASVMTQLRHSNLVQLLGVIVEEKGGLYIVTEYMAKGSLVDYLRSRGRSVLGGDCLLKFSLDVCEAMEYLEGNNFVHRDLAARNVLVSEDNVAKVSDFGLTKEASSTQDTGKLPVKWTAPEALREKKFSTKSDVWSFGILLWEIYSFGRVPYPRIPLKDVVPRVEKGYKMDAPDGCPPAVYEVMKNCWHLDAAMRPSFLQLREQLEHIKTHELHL

Chain of Tyrosine-protein kinase receptor UFO (Homo sapiens) (P30530 whole entry): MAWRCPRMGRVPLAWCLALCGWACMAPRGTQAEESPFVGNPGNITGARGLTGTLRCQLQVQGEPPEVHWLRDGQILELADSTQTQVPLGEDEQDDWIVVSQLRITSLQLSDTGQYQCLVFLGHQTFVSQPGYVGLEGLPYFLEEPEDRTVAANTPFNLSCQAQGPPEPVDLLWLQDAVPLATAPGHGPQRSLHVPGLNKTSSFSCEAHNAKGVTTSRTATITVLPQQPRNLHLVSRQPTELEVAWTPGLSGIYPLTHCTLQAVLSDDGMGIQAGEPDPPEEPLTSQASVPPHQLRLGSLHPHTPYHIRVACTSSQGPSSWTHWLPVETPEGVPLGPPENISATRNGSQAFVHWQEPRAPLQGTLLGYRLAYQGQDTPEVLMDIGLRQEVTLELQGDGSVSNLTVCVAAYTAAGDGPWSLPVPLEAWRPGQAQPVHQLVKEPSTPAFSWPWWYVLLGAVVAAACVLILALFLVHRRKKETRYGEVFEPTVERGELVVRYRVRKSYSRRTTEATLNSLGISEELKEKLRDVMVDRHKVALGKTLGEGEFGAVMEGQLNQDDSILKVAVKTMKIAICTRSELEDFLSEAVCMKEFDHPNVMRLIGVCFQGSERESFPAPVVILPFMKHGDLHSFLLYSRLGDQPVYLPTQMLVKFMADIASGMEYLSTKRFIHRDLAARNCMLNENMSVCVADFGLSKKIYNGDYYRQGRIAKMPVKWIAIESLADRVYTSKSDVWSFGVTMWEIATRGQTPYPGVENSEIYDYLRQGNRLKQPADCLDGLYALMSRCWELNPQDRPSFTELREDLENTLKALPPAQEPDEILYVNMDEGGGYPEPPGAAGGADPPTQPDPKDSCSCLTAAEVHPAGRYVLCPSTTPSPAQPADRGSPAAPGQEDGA
Chain of Tyrosine-protein kinase Blk (Homo sapiens) (P51451 2-505 limits assumed): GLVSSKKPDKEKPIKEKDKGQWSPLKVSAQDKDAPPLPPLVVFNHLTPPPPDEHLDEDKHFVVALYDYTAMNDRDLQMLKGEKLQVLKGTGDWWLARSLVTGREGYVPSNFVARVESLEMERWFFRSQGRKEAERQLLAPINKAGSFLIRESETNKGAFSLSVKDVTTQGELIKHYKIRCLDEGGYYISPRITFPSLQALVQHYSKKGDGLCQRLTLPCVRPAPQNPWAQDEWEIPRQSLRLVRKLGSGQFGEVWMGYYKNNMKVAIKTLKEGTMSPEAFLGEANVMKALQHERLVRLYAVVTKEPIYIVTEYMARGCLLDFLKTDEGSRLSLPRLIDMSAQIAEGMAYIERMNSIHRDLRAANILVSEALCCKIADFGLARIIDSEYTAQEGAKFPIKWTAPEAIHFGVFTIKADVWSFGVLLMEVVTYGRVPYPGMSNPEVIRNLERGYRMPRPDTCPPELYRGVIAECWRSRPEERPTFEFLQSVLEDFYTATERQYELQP
Chain of Protein-tyrosine kinase 6 (Homo sapiens) (Q13882 whole entry, looked up): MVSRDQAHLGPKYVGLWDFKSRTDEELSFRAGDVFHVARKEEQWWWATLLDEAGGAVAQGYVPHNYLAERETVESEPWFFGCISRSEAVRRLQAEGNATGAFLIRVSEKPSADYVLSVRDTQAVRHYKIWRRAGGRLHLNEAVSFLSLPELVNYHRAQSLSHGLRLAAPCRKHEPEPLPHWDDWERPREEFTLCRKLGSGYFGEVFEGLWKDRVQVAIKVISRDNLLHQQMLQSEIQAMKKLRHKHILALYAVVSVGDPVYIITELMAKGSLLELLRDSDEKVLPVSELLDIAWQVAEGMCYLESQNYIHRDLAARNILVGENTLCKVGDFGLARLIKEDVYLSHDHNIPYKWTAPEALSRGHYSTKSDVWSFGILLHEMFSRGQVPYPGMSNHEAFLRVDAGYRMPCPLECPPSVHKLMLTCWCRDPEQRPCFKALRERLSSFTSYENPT
Chain of Tyrosine-protein kinase BTK (Homo sapiens) (Q06187 whole entry): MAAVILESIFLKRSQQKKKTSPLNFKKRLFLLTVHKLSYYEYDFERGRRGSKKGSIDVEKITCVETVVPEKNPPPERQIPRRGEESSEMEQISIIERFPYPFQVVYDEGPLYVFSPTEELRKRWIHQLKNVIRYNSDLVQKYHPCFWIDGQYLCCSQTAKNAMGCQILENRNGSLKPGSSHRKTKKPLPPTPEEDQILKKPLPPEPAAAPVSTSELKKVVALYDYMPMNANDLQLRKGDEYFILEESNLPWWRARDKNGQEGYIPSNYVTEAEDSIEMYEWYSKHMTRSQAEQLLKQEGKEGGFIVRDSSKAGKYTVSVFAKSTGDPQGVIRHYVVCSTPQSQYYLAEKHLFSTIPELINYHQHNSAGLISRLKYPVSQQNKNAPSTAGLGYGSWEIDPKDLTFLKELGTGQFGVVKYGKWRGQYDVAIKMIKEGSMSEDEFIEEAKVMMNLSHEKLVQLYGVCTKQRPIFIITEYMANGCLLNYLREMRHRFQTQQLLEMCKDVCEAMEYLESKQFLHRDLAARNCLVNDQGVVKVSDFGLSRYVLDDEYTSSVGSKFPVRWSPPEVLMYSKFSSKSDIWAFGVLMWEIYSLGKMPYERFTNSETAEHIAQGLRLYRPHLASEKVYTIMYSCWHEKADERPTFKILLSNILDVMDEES

SMILES | inhibition [1] | inhibition [2] | inhibition [3] | inhibition [4] | inhibition [5] | inhibition [6] | inhibition [7] | inhibition [8] | inhibition [9] | inhibition [10]
O=C(Nc1n[nH]c2nnc(-c3cccnc3)cc12)C1CC1 | 1.65% | 0.58% | 2.68% | -0.2% | 0.81% | -0.91% | -0.57% | 0.26% | -0.1% | -1.49%
CCS(=O)(=O)c1ccc(OC)c(Nc2ncc(-c3cccc(F)c3)o2)c1 | -5.62% | 21.3% | 73.8% | 1.13% | 33% | 9.28% | 29.8% | 3.65% | 28.6% | 7.64%
COc1cc2c(cc1Nc1nc(Nc3cccc(F)c3C(N)=O)c3cc[nH]c3n1)N(C(=O)CN1CCN(C(C)C)CC1)CC2 | 2.45% | -0.36% | -0.42% | 2.26% | 3.16% | -1.33% | 3.54% | -0.03% | -1.36% | -1.06%
Cn1c(-c2nonc2N)nc2cnccc21 | -1.86% | 0.51% | 0.41% | 9.58% | 4.09% | 4.32% | 4.24% | 0.86% | 0.33% | 3.1%
CN1CCC(n2cnc(-c3ccc(F)cc3)c2-c2ccnc(NCCO)n2)CC1 | -5.39% | 3.74% | 2.11% | -6.22% | 4.95% | 3.29% | 6.89% | 0.96% | 0.09% | 7.33%
NS(=O)(=O)c1ccc(N/N=C2\C(=O)Nc3cccc(CCc4ccncc4)c32)cc1 | 0.32% | 4.33% | 10.4% | 3.67% | 4.79% | -0.69% | -1.07% | 0.17% | 0.16% | 1.04%
NC(=O)c1ccc2c(-c3ccnc(NCCCO)n3)c(-c3ccc(F)cc3)nn2c1 | 0.42% | 2.21% | 6.11% | 1.45% | 9.25% | 6.4% | 17.1% | 0.41% | 0.35% | 6.17%
COc1c(C(N)=O)cc(-c2ccc(Cl)cc2)cc1-c1ccc(S(N)(=O)=O)cc1 | -6.03% | 1.95% | 3.34% | 4.08% | 6.04% | 3.21% | 4.09% | -1.27% | -0.85% | 3.55%
CCOc1ccc2c(-c3ccnc(Nc4cc(OC)cc(C(F)(F)F)c4)n3)cnn2n1 | -1.43% | 0.5% | 4.83% | -3.75% | 2.82% | 1.51% | 2.17% | -0.58% | -0.1% | -0.12%
CCCNc1cccc(-n2ncc3c(N/N=C/c4ccncc4)ncnc32)c1 | 13.2% | 14.2% | 62.9% | 1.67% | 13.4% | 8.53% | 51% | 1.43% | 4.2% | 2.59%
CS(=O)(=O)CCNCc1ccc(-c2ccc3ncnc(Nc4ccc(OCc5ccccc5)cc4)c3c2)o1 | -1.88% | 3.85% | 14.1% | 3.59% | 8.85% | 2.05% | 13.7% | 0.51% | 6.4% | 5.85%
COc1ccc(Nc2ncc(-c3ccccc3)o2)cc1OC | 3.31% | 1.21% | 24.1% | -7.7% | 4.92% | 0.75% | 2.71% | 0.8% | 2.81% | 1.21%
Cc1ccc(-c2cc3c(NC(=O)C4CC4)ncnc3o2)cc1 | -1.05% | 3.18% | 12.7% | -1.26% | 7.57% | 4% | 8.16% | 0.73% | 1.92% | 2.33%
COc1ccc(-c2nn3ncccc3c2-c2ccnc(Nc3ccc(F)c(F)c3)n2)cc1 | -3.4% | 3.7% | 7.65% | 6.68% | 6.9% | 9.68% | 46.2% | 0.77% | 0.68% | 4.89%
COc1cc(N2CCN(C(C)C)CC2)ccc1Nc1nc(Nc2cccc(F)c2C(=O)O)c2cc[nH]c2n1 | 37.3% | 2.92% | 4.31% | 2.19% | 4.13% | 4.63% | 8.17% | -0.37% | 0.06% | 5.06%
Nc1ncnc2occ(-c3ccc(NC(=O)Nc4cc(C(F)(F)F)ccc4F)cc3)c12 | 37.3% and 23.5% | 4.09% and 1.25% | 39% and 23.5% | 17.8% and 9.86% | 69.5% and 57.2% | 3.76% and -0.33% | 4.26% and 3.06% | 0.97% and 0.09% | 5.11% and 1.18% | 6.39% and 0.36%
